GALK inhibitor: inhibitors of human galactokinase; actives 0.007% (n = 270,000); Potency, µM (top dose mostly 57.5 µM), inactives show top-dose activity change, negative = inhibition, most hits filed as inhibitors; Purified GALK, Kinase-Glo residual ATP luminescence; P51570; further: potency means the concentration at half of the fitted maximal effect
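Kinase-Glo Plus luminescence measured ATP left after a 1 h room-temperature reaction. The reaction used 5 nM GALK, 100 uM galactose and 35 uM ATP at pH 8.0 (20 mM HEPES, 5 mM MgCl2, 60 mM NaCl, 1 mM DTT, 0.01% BSA).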
Giardia kill: kills Giardia lamblia; Giardia lamblia trophozoite viability; activity change, % at 7.66 µM, hits read low; actives 0.15% (n = 340,000); in the data active means activity change below about -80%; inconclusive means between about -30% and that limit;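 further: parasites exposed to compound for two days anaerobically before the ATP read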
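Media and compound were dispensed first, then trophozoites at 100 cells/well; plates sat 48 hrs at 37 deg C without oxygen before ATP luminescence reagent was added and read after 15-30 min at room temperature.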
TrxR1 substrate: substrates of rat thioredoxin reductase 1; O89049; purified TrxR1 substrate turnover, NADPH consumption readout; Potency, µM (highest dose often 114 µM), without a hit: at the highest dose activity change, negative = substrate turnover; actives 0.01% (n = 390,000); AID 588456; further: potency means the concentration at half of the fitted maximal effect; nearly all actives have a fitted effect of over 50% in size
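Rat TrxR1, dispensed at 90 nM, was prereduced with 400 uM NADPH (final) for 5 min at ~22 deg C, then incubated with compound 15 min before 400 uM selenite. A first-read NADPH fluorescence drop versus no-compound background flagged substrates.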
Pin1 inh: human Pin1 inhibition; Q13526; Pin1 FP peptide displacement, HiFluor488, 10 min; Potency, µM (top dose mostly 115 µM), without a hit: top-dose activity, negative = inhibition, hits mostly inhibitors; actives 0.009% (n = 390,000); AID 504891; active means well fitted inhibition curve with a large enough effect in the polarisation, with a control signal flat, not every such curve was filed as active; inconclusive means small, poorly fitted or top-dose-only effect, or effect the other way, or a change in a side signal; inactive means no such curve, though single readings can be large or run the other way; the % refers to the polarisation; further: potency means the concentration at half of the fitted maximal effect
rTrxR1 inhibitor: rat TrxR1 inhibition; O89049; recombinant rTrxR1, NADPH fluorescence consumption, selenite substrate; Potency, µM (highest dose often 114 µM), for inactives: at the highest dose activity change, negative = inhibition, actives largely listed as inhibitors; actives 1% (n = 390,000); further: potency means the concentration at half of the fitted maximal effect; nearly all actives have a fitted effect of over 65% in size
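Rat TrxR1 (90 nM in the dispensed reagent) was pre-reduced with 400 uM NADPH for 5 min at room temperature, then incubated with compound for 15 min. After 400 uM selenite was added, NADPH fluorescence (Ex 340/Em 450 nm) was followed for 8 min.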
GCN5L2 inh: blocks human GCN5L2 histone acetyltransferase; Q92830; GCN5L2 HAT assay, ThioGlo1 CoA-SH fluorescence; Potency, µM (highest dose often 58.9 µM), for inactives: at the highest dose activity change, negative = inhibition, most hits filed as inhibitors; actives 0.21% (n = 390,000); further: potency means the concentration at half of the fitted maximal effect
Target sequence (Q92830 whole entry, looked up): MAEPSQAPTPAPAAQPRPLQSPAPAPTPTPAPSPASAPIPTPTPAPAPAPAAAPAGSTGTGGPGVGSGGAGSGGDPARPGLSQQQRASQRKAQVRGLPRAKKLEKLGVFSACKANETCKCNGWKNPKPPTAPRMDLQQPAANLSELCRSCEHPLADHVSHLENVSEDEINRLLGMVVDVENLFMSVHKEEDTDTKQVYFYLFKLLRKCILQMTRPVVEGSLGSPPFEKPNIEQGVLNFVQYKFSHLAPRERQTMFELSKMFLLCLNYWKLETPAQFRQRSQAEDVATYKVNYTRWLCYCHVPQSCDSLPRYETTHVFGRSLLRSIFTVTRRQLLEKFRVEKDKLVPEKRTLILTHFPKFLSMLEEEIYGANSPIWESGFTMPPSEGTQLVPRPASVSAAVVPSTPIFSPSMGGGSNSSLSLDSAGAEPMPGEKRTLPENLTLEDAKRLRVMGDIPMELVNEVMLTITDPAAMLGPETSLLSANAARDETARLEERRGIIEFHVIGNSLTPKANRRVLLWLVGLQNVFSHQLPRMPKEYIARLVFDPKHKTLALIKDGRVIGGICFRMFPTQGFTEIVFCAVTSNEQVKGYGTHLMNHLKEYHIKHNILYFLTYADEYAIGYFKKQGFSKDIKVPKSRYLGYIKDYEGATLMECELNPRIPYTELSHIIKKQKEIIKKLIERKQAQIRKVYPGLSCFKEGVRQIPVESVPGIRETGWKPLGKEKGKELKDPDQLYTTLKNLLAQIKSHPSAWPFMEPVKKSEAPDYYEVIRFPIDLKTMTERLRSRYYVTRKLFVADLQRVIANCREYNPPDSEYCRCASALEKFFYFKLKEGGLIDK
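Enzyme at 20nM final was mixed with library compounds for 15 min at room temperature. Peptide H3(1-25) at 75uM, acetyl-CoA at 70uM and ThioGlo1 at 50uM were then added. Plates were read immediately and after 20 min (Ex340nm/Em540nm).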
Numbers without * were called inactive; ? = inconclusive; . = no result shown; [ ] = dose if it differs, or a comment. Hits are enriched below; roughly 1.3% of the tested compounds scored in any of these assays. Unless noted, the call rests on the fitted dose curve; in most records, active means well fitted curve in the direction sought with a large enough effect; inconclusive means small, poorly fitted or top-dose-only effect, or another doubt; inactive means no such curve, though single readings can be large; an effect the other way counts as inactive or inconclusive. On the % scale 0 is the no-effect control and ±100 the full control effect.

SMILES | GALK inhibitor | Giardia kill | TrxR1 substrate | Pin1 inh | rTrxR1 inhibitor | GCN5L2 inh
CC(=O)C1(O)Cc2c(O)c3c(c(O)c2C(OC2CC(N)C(O)C(C)O2)C1)C(=O)c1c(O)cccc1C3=O (stereo not given) | . | . | 6% | . | -17% | -10%
COc1ccc(CCNC(=O)c2ccc3c(c2)OCCO3)cc1 | 8% | -20 | 0% | -3% | 21% | 1%
Clc1ccccc1-c1nc(NC2CCNCC2)c2ccccc2n1 | . | . | . | . | . | 28µM*
CC(C)(C)n1ncc2c(=O)n(Cc3cc(Cl)ccc3Cl)cnc21 | . | . | -3% | . | 3% | .
CCCCNC(=S)NCCCN(Cc1ccc(Cl)c(Cl)c1)c1ccc(Br)cn1 | . | . | . | 12% | . | .
Cc1ccc2nc(-c3ccccc3F)c(Nc3ccc(Cl)cc3)n2c1 | . | . | 94% | 3% | 15% | -15%
O=C1c2ccccc2C(=O)N1c1nccs1 | . | ? | 6%[57.1 µM] | 0% | -10%[2.29 µM] | .
O=C(NC(=S)Nc1cccc2cc(O)ccc12)c1ccccc1Br | -11% | 18 | -4% | 3% | 50µM* | -9%
O=C(COC(=O)c1ccc([N+](=O)[O-])o1)Nc1ccc(N2CCOCC2)cc1 | . | -5 | 2% | -8% | ? | -3%
COc1ccc(C2=CC(=O)C=CC2=O)cc1 | -2% | . | . | . | . | 13µM*
CC1CN(S(=O)(=O)c2ccc(C(=O)Nc3nc(-c4cc5ccccc5o4)cs3)cc2)CC(C)O1 (stereo not given) | -2% | 32 | 32% | 15% | 21% | -3%
OC(C[n+]1c(Cl)ccc2ccccc21)c1ccccc1 (stereo not given) | . | . | 15% | . | 40µM* | .
CCOC(=O)c1c(NC(=O)c2ccccc2N(C)S(=O)(=O)c2ccccc2)sc2c1CCCC2 | -1% | -11 | 51% | 10% | 39% | 32µM*
CN(Cc1ccccc1)C(=O)c1ccc2c(c1)N(Cc1ccc(Cl)cc1)C(=O)c1ccccc1S2=O (stereo not given) | . | . | 0% | -2% | 13% | -4%
CCN1CCN(Cc2c(O)ccc3c(=O)c(Oc4ccccc4C(C)C)c(C(F)(F)F)oc23)CC1 | . | . | 4% | -7% | -8% | -10%
CCSc1oc(-c2cccs2)nc1S(=O)(=O)c1ccccc1 | 0% | -13 | 15%[57.1 µM] | 62% | 14%[57.1 µM] | ?
CC(C)[C@H](NC(=O)c1ccc(Cl)cc1)C(=O)OCC(=O)N1CCN(c2ccccc2)CC1 | . | -6 | 2% | -3% | 32µM* | -1%
Cc1ccc2nc(-c3ccc(C)o3)c(Nc3ccccc3)n2c1 | . | 4 | 24% | 7% | 18µM* | .
Cn1nnnc1Sc1ncnc2scc(-c3ccc(C(=O)OC(C)(C)C)cc3)c12 | . | . | . | -1% | . | .
NC1=NC(=O)/C(=C\c2ccco2)S1 | -1% | 0 | -4% | ? | 40µM* | 3%
COC(=O)c1cccc(CN2C(=O)SC(Nc3ccc(C)cc3)C2=O)c1 (stereo not given) | 4% | 8 | -9% | 1% | -22% | -21%
O=C1ON=C(c2ccccc2)/C1=C/c1ccc(OS(=O)(=O)c2ccccc2)cc1 | -1% | 43 | -17% | ? | 2.8µM* | ?
CN(C)c1nc(=NCc2cccs2)ss1 | . | -81* | -18% | 0% | -10% | .
C=C1CC(COc2cc(=O)oc3ccccc23)(c2ccccc2)OC1=O (stereo not given) | . | -19 | -7% | 14% | 32µM* | .
COc1cccc(C2c3c(ncn(CCCN4CCOCC4)c3=N)Oc3ccc4ccccc4c32)c1 (stereo not given) | . | . | . | 17% | . | .
SMILES | GALK inhibitor | Giardia kill | TrxR1 substrate | Pin1 inh | rTrxR1 inhibitor | GCN5L2 inh
Cc1cc(C)cc(Cn2ncc3c4sc(C)cc4n(C)c3c2=O)c1 | . | . | . | -3% | . | .
C#CCOCCOCCOCCNc1nc(N2CCN(C(=O)[C@H](CCCCN)n3cc(C(N)[C@H](C)CC)nn3)CC2)nc(N2CCN(C(=O)[C@H](CCC(=O)O)n3cc(C(N)[C@H](C)CC)nn3)CC2)n1 (stereo not given in full) | 1% | ? | 2% | 2% | 56µM* | 2%
CC1CN(C(=O)COC(=O)c2ccc(N)c([N+](=O)[O-])c2)CC(C)O1 (stereo not given) | -1% | -6 | 6%[57.1 µM] | 2% | 4% | 4%
CN(C)c1ccc(N2C(=O)CC(Sc3ccccc3C(=O)O)C2=O)cc1 (stereo not given) | . | -23 | -9% | -18% | 79µM* | -7%
CSc1ccccc1OCc1cc(C(=O)N(C)Cc2ccc(C)o2)no1 | -2% | 27 | 1% | 13% | 35µM* | -24%
CN(C)c1ccc(/C=C(\C#N)c2ccccn2)cc1 | 1% | -98* | -19% | ? | -23% | -14%
O=C(CSc1n[nH]c(-c2ccccc2F)n1)Nc1cc(F)ccc1F | . | 18 | -2% | -6% | 18% | -2%
COc1ccc(C2=C(C)C(=NCCCN3CCN(c4cc(C)ccc4C)CC3)NS2(=O)=O)cc1 | . | . | 5% | ? | 14% | -7%
COc1ccc2c([N+](=O)[O-])c(Cl)[nH]c2c1 | -3% | 12 | -1% | ? | 14µM* | -17%
CCn1c(SCC(=O)Nc2ccc3c(c2)c2ccccc2n3CC)nnc1-c1ccco1 | 4% | -1 | 0% | ? | 2.8µM* | -2%
O=C(N/N=C\c1ccco1)c1cncc(Br)c1 | . | . | . | . | . | -9%
Cc1cc(NS(=O)(=O)c2ccc(NC(=S)NC(=O)c3ccc(Br)cc3)cc2)no1 | 0% | -1 | 6% | -12% | 45µM* | 1%
CCOc1ccc(S(=O)(=O)NCc2ccc3c(c2)OCO3)cc1NC(C)=O | 3% | -18 | -3% | 1% | 11% | 1%
O=C(Cc1cccc(NC(=O)C2CCCN(C(=O)C3CCCCC3)C2)c1)Nc1ccc(C(=O)N2CCCCC2)cc1 (stereo not given) | . | ? | -1% | 2% | 7% | .
Cc1nc(CN(C)c2ncnc3cc(-c4ccc5c(c4)OCO5)ccc23)cs1 | . | . | . | -3% | . | .
Cc1ccc(C2C(C#N)=C(N)Oc3cc(N)ccc32)cc1 (stereo not given) | 3% | 5 | -7% | 1% | 6% | -17%
CS(=O)(=O)c1ccc(C(=O)OCC(=O)NC(=O)C2COc3ccccc3O2)cc1[N+](=O)[O-] (stereo not given) | . | 6 | -1% | 3% | 8.9µM* | -5%
Cc1ccc(-c2ccc(/C=N/N3C(=O)C4C5C=CC(CC5)C4C3=O)o2)c([N+](=O)[O-])c1 (stereo not given) | -3% | -102* | 0% | 0% | 3% | -1%
O=C(O)CCc1ccc(-c2ccccc2)n1-c1cccc(C(=O)O)c1 | -3% | -1 | 3% | -18% | 45µM* | 11%
NS(=O)(=O)C#Cc1ccccc1 | . | . | 20%[57.1 µM] | . | 4.7µM* | 1%
O=C(/C=C/c1ccccc1)Nc1cccnc1 | 4% | -22 | 2% | 14% | 24% | -5%
CCN(CC)C(=O)c1sc(NC(=O)Cc2cccs2)c(C#N)c1C | 7% | 3 | 1% | -1% | 15% | -3%
O=C(c1ccc2c(c1)N(Cc1cccc(Cl)c1)C(=O)c1ccccc1S2)N1CCOCC1 | . | . | 6%[57.1 µM] | -2% | 9%[57.1 µM] | -6%
Cc1ccc(N(CN2C(=O)C3CC=CCC3C2=O)C(=O)c2ccco2)cc1Cl (stereo not given) | 3% | -6 | 6% | 0% | 14µM* | -4%
